Over roughly 16,000 sequences, “rpm ratio (pull-down/input)” has its median near 0.5; the highest 2% begin near 5.5. The sample holds the highest values, similar sequences and a random draw of the others, so the mix is not that of the screen.

The target in this experiment is T1, MBP-FoxP3dN (Mus musculus, UniProt Q99JB6 188-423).
T1 sequence: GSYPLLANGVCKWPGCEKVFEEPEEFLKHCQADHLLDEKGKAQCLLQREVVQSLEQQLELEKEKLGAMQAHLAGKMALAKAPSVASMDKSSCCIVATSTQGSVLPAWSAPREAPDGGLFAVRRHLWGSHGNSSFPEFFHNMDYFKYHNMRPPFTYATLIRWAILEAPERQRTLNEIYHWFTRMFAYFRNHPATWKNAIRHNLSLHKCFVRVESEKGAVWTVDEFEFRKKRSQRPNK
The experiment is described as follows: PD-seq (MBP pull-down with sequencing); 20 mM Tris-HCl pH 7.5, 100 mM NaCl, 1.5 mM MgCl2, 0.4 uM protein, 0.1 uM dsDNA library, 30 min, room temperature, amylose pull-down; high values mean tight binding. The note with it: protein: recombinant; tags: His6-MBP; chain copies: 2; dsDNA, one strand shown. The essentials: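 Mouse FoxP3 or FoxP1 fragment lacking the N-terminus, His6-MBP-tagged and expressed in E. coli, was incubated at 0.4 µM with 0.1 µM Klenow-filled degenerate double-stranded DNA library for 30 min at room temperature in Tris pH 7.5 buffer with NaCl and MgCl2. Complexes captured on amylose resin were washed three times and their DNA sequenced on Illumina. Binding is reads-per-million enrichment of pull-down over input, replicates pooled.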
For “GATGATTGTTCTCCCAGCTGATGAATTCGCCAACTCGAGTAAACAAATTTTCCTAATCTTTCTGTTCAAGCGCCATCTAC”, the binding signal is 0.292 RPM ratio (pull-down/input).

Regarding “GATGATTGTTCTCCCAGCTGATGAATTACACCTCTCGAGTAAACAAATTTTCCTAATCTTTCTGTTCAAGCGCCATCTAC”, the binding signal was 0.705 RPM ratio (pull-down/input).

“GATGATTGTTCTCCCAGCTGATGAATTAAATGCATCGAGTAAACAAATTTTCCTAATCTTTCTGTTCAAGCGCCATCTAC”: the binding signal is 2.36 RPM ratio (pull-down/input).

As for “GATGATTGTTCTCCCAGCTGATGAATTTAGTTGTTCGAGTAAACAAATTTTCCTAATCTTTCTGTTCAAGCGCCATCTAC”, the binding signal is 5.93 RPM ratio (pull-down/input).

As for “GATGATTGTTCTCCCAGCTGATGAATTGGTCTCTTCGAGTAAACAAATTTTCCTAATCTTTCTGTTCAAGCGCCATCTAC”, the binding signal was 0.388 RPM ratio (pull-down/input).

In the case of “GATGATTGTTCTCCCAGCTGATGAATTGATCTAATCGAGTAAACAAATTTTCCTAATCTTTCTGTTCAAGCGCCATCTAC”, the binding signal was 0.356 RPM ratio (pull-down/input).

Regarding “GATGATTGTTCTCCCAGCTGATGAATTATGATTGTCGAGTAAACAAATTTTCCTAATCTTTCTGTTCAAGCGCCATCTAC”, the binding signal is 4.27 RPM ratio (pull-down/input).

Turning to “GATGATTGTTCTCCCAGCTGATGAATTCTACGCATCGAGTAAACAAATTTTCCTAATCTTTCTGTTCAAGCGCCATCTAC”, the binding signal is 0.854 RPM ratio (pull-down/input).

For “GATGATTGTTCTCCCAGCTGATGAATTTGGGCATTCGAGTAAACAAATTTTCCTAATCTTTCTGTTCAAGCGCCATCTAC”, the binding signal was 4.79 RPM ratio (pull-down/input).

For the sequence “GATGATTGTTCTCCCAGCTGATGAATTATAAGATTCGAGTAAACAAATTTTCCTAATCTTTCTGTTCAAGCGCCATCTAC”, the binding signal was 0.351 RPM ratio (pull-down/input).

As for “GATGATTGTTCTCCCAGCTGATGAATTGCTACCGTCGAGTAAACAAATTTTCCTAATCTTTCTGTTCAAGCGCCATCTAC”, the binding signal was 0.615 RPM ratio (pull-down/input).

With “GATGATTGTTCTCCCAGCTGATGAATTGAGCATCTCGAGTAAACAAATTTTCCTAATCTTTCTGTTCAAGCGCCATCTAC”, the binding signal is 6.26 RPM ratio (pull-down/input).

In the case of “GATGATTGTTCTCCCAGCTGATGAATTATGTTGATCGAGTAAACAAATTTTCCTAATCTTTCTGTTCAAGCGCCATCTAC”, the binding signal is 7.26 RPM ratio (pull-down/input).

As to “GATGATTGTTCTCCCAGCTGATGAATTATCTTGGTCGAGTAAACAAATTTTCCTAATCTTTCTGTTCAAGCGCCATCTAC”, the binding signal is 0.323 RPM ratio (pull-down/input).

Take “GATGATTGTTCTCCCAGCTGATGAATTATGTTCATCGAGTAAACAAATTTTCCTAATCTTTCTGTTCAAGCGCCATCTAC”: the binding signal was 1.09 RPM ratio (pull-down/input).

With “GATGATTGTTCTCCCAGCTGATGAATTCCGCAGATCGAGTAAACAAATTTTCCTAATCTTTCTGTTCAAGCGCCATCTAC”, the binding signal is 0.352 RPM ratio (pull-down/input).

Turning to “GATGATTGTTCTCCCAGCTGATGAATTATAGAACTCGAGTAAACAAATTTTCCTAATCTTTCTGTTCAAGCGCCATCTAC”, the binding signal is 0.249 RPM ratio (pull-down/input).

In the case of “GATGATTGTTCTCCCAGCTGATGAATTTGGTGTCTCGAGTAAACAAATTTTCCTAATCTTTCTGTTCAAGCGCCATCTAC”, the binding signal is 3.42 RPM ratio (pull-down/input).

As for “GATGATTGTTCTCCCAGCTGATGAATTGAATTACTCGAGTAAACAAATTTTCCTAATCTTTCTGTTCAAGCGCCATCTAC”, the binding signal was 1.28 RPM ratio (pull-down/input).

As for “GATGATTGTTCTCCCAGCTGATGAATTTGTAGCATCGAGTAAACAAATTTTCCTAATCTTTCTGTTCAAGCGCCATCTAC”, the binding signal was 4.88 RPM ratio (pull-down/input).

Regarding “GATGATTGTTCTCCCAGCTGATGAATTTGCTGTTTCGAGTAAACAAATTTTCCTAATCTTTCTGTTCAAGCGCCATCTAC”, the binding signal was 6.28 RPM ratio (pull-down/input).

Consider “GATGATTGTTCTCCCAGCTGATGAATTCGTTTTTTCGAGTAAACAAATTTTCCTAATCTTTCTGTTCAAGCGCCATCTAC”, for which the binding signal was 2.58 RPM ratio (pull-down/input).

In the case of “GATGATTGTTCTCCCAGCTGATGAATTACTTGTTTCGAGTAAACAAATTTTCCTAATCTTTCTGTTCAAGCGCCATCTAC”, the binding signal is 0.804 RPM ratio (pull-down/input).

“GATGATTGTTCTCCCAGCTGATGAATTGATTTGTTCGAGTAAACAAATTTTCCTAATCTTTCTGTTCAAGCGCCATCTAC”: the binding signal was 3.85 RPM ratio (pull-down/input).

As to “GATGATTGTTCTCCCAGCTGATGAATTAACAGCCTCGAGTAAACAAATTTTCCTAATCTTTCTGTTCAAGCGCCATCTAC”, the binding signal was 0.491 RPM ratio (pull-down/input).

With “GATGATTGTTCTCCCAGCTGATGAATTTTATGCATCGAGTAAACAAATTTTCCTAATCTTTCTGTTCAAGCGCCATCTAC”, the binding signal is 1.54 RPM ratio (pull-down/input).

As for “GATGATTGTTCTCCCAGCTGATGAATTATTATTATCGAGTAAACAAATTTTCCTAATCTTTCTGTTCAAGCGCCATCTAC”, the binding signal is 1.99 RPM ratio (pull-down/input).

Consider “GATGATTGTTCTCCCAGCTGATGAATTATGTTGGTCGAGTAAACAAATTTTCCTAATCTTTCTGTTCAAGCGCCATCTAC”, for which the binding signal is 6.57 RPM ratio (pull-down/input).

With “GATGATTGTTCTCCCAGCTGATGAATTATGTTGTTCGAGTAAACAAATTTTCCTAATCTTTCTGTTCAAGCGCCATCTAC”, the binding signal is 7.62 RPM ratio (pull-down/input).

Regarding “GATGATTGTTCTCCCAGCTGATGAATTTCCGTGGTCGAGTAAACAAATTTTCCTAATCTTTCTGTTCAAGCGCCATCTAC”, the binding signal was 0.282 RPM ratio (pull-down/input).

“GATGATTGTTCTCCCAGCTGATGAATTTGCTTTGTCGAGTAAACAAATTTTCCTAATCTTTCTGTTCAAGCGCCATCTAC”: the binding signal was 6.34 RPM ratio (pull-down/input).

Take “GATGATTGTTCTCCCAGCTGATGAATTGTCTTCTTCGAGTAAACAAATTTTCCTAATCTTTCTGTTCAAGCGCCATCTAC”: the binding signal was 0.478 RPM ratio (pull-down/input).

As to “GATGATTGTTCTCCCAGCTGATGAATTACACATATCGAGTAAACAAATTTTCCTAATCTTTCTGTTCAAGCGCCATCTAC”, the binding signal is 0.87 RPM ratio (pull-down/input).

As for “GATGATTGTTCTCCCAGCTGATGAATTGGTTTGGTCGAGTAAACAAATTTTCCTAATCTTTCTGTTCAAGCGCCATCTAC”, the binding signal was 3.6 RPM ratio (pull-down/input).

Turning to “GATGATTGTTCTCCCAGCTGATGAATTGGCGGCCTCGAGTAAACAAATTTTCCTAATCTTTCTGTTCAAGCGCCATCTAC”, the binding signal is 0.449 RPM ratio (pull-down/input).

In the case of “GATGATTGTTCTCCCAGCTGATGAATTATGTGTTTCGAGTAAACAAATTTTCCTAATCTTTCTGTTCAAGCGCCATCTAC”, the binding signal was 4.42 RPM ratio (pull-down/input).

Turning to “GATGATTGTTCTCCCAGCTGATGAATTTCCGCCGTCGAGTAAACAAATTTTCCTAATCTTTCTGTTCAAGCGCCATCTAC”, the binding signal is 0.555 RPM ratio (pull-down/input).

Take “GATGATTGTTCTCCCAGCTGATGAATTATCTGTATCGAGTAAACAAATTTTCCTAATCTTTCTGTTCAAGCGCCATCTAC”: the binding signal was 0.545 RPM ratio (pull-down/input).

Regarding “GATGATTGTTCTCCCAGCTGATGAATTATGTCTTTCGAGTAAACAAATTTTCCTAATCTTTCTGTTCAAGCGCCATCTAC”, the binding signal is 1.78 RPM ratio (pull-down/input).

As for “GATGATTGTTCTCCCAGCTGATGAATTATGATGATCGAGTAAACAAATTTTCCTAATCTTTCTGTTCAAGCGCCATCTAC”, the binding signal was 1.63 RPM ratio (pull-down/input).

Take “GATGATTGTTCTCCCAGCTGATGAATTCGATATTTCGAGTAAACAAATTTTCCTAATCTTTCTGTTCAAGCGCCATCTAC”: the binding signal was 1.79 RPM ratio (pull-down/input).

For “GATGATTGTTCTCCCAGCTGATGAATTGCGAATCTCGAGTAAACAAATTTTCCTAATCTTTCTGTTCAAGCGCCATCTAC”, the binding signal was 2.16 RPM ratio (pull-down/input).

“GATGATTGTTCTCCCAGCTGATGAATTTGTCACTTCGAGTAAACAAATTTTCCTAATCTTTCTGTTCAAGCGCCATCTAC”: the binding signal is 5.39 RPM ratio (pull-down/input).

Take “GATGATTGTTCTCCCAGCTGATGAATTTGTATCATCGAGTAAACAAATTTTCCTAATCTTTCTGTTCAAGCGCCATCTAC”: the binding signal is 5.48 RPM ratio (pull-down/input).

For the sequence “GATGATTGTTCTCCCAGCTGATGAATTAAGTAGCTCGAGTAAACAAATTTTCCTAATCTTTCTGTTCAAGCGCCATCTAC”, the binding signal is 0.874 RPM ratio (pull-down/input).

On to “GATGATTGTTCTCCCAGCTGATGAATTATGTCTGTCGAGTAAACAAATTTTCCTAATCTTTCTGTTCAAGCGCCATCTAC”, for which the binding signal was 1.14 RPM ratio (pull-down/input).

In the case of “GATGATTGTTCTCCCAGCTGATGAATTCTGTTATTCGAGTAAACAAATTTTCCTAATCTTTCTGTTCAAGCGCCATCTAC”, the binding signal was 6.72 RPM ratio (pull-down/input).

As to “GATGATTGTTCTCCCAGCTGATGAATTATACTTCTCGAGTAAACAAATTTTCCTAATCTTTCTGTTCAAGCGCCATCTAC”, the binding signal was 0.492 RPM ratio (pull-down/input).

With “GATGATTGTTCTCCCAGCTGATGAATTTTTCGCATCGAGTAAACAAATTTTCCTAATCTTTCTGTTCAAGCGCCATCTAC”, the binding signal is 0.898 RPM ratio (pull-down/input).

Turning to “GATGATTGTTCTCCCAGCTGATGAATTTAGCTGTTCGAGTAAACAAATTTTCCTAATCTTTCTGTTCAAGCGCCATCTAC”, the binding signal was 1.7 RPM ratio (pull-down/input).

For the origin of these results see paper PMC12820563, “FoxP3 forms a head-to-head dimer in vivo and stabilizes its multimerization on adjacent microsatellites”.
